Experimental data as given in PubChem BioAssay AID493170 (National Center for Advancing Translational Sciences (NCATS), 2011).
Records with an inconclusive call do not appear. A call without a number means that no potency is given here. The source made the active and inactive calls. The call rests on the fitted dose curve; in most records, active means well fitted inhibition curve with a large enough effect; inconclusive means small, poorly fitted or top-dose-only effect, or effect the other way; inactive means flat fitted curve, though single readings scatter.

molecular target: Ubiquitin carboxyl-terminal hydrolase 2 (Homo sapiens) (UniProt O75604); assay: Ub-rhodamine 110 based assay for inhibitors Ubiquitin-specific Protease USP2a; conditions: USP2a Ub-rhodamine110 cleavage, fluorescence; series mostly up to 38.3 µM; further: nearly all actives have a fitted effect of over 50% in size
From the text: NIH Molecular Libraries Probe Centers Network [MLPCN] NIH Chemical Genomics Center [NCGC] MLPCN Grant: XO1-MH079852-01 PI Name: Nicholson, Ben. Progenra Inc, Malvern, PA NCGC Assay Overview: Homeostasis of cellular proteins is maintained through a combination of synthesis and degradation. The pathway that accounts for the majority of protein degradation is the ubiquitin-proteasomal pathway. Ubiquitin (Ub) is highly conserved in all cells and the generation of a multi-Ub chain typically targets proteins for degradation by the proteasome. However, ubiquitination is highly reversible and dynamic. Deubiquitination, the reverse process, is catalyzed through the action of enzymes referred to as isopeptidases or deubiquitinating enzymes (DUBs). This group of enzymes is collectively responsible for maintaining adequate pools of free ubiquitin and regulating the ubiquitination status of cellular proteins. The class of DUBs referred to as the ubiquitin-specific proteases (USP) family functions endoproteolytically to cleave Ub chains from a wide range of protein substrates. USP2a deubiquitinates fatty acid synthase (FASN) which has recently been identified as an emerging oncology target. To identify inhibitors of USP2a a cell-free assay was employed. This assay measures cleavage of a profluorescent substrate (Ub-Rhodamine 110; Boston Biochem Cat#: U-555) by USP2a. The assay gives a fluorescent read-out at excitation/emission wavelengths of 485/531. The USP2a enzyme was provided by Progenra, Inc. licensed for sale by LifeSensors, Inc.
NCGC Assay Protocol: The assay buffer, prepared fresh at the day of the assay, contains 20mM Tris-HCl pH 8.0, 2mM CaCl2, 2mM beta-Mercaptoethanol, 0.05% CHAPS. 3uL of 10 nM (5 nM final) USP2a, was dispensed into a medium-binding black solid Kalypsys 1,536 well plate using the Kalypsys dispenser. The assay plate was then pinned with 23nL compounds in DMSO with a Kalypsys pintool in columns 5-48 (0.3% final DMSO concentration). The negative control was buffer/DMSO only in column 3. The assay plate is incubated at RT for 30min. Subsequently, 3uL of 300 nM Ub-Rhod110 (150 nM final) was dispensed into the plate using a Kalypsys dispenser. Plates were read after every minute for 7 min on a ViewLux (Perkin Elmer) plate reader using the following wavelengths: Ex 485nm /Em 531nm. Data were normalized to the AC100 inhibition (buffer alone). Concentration-response curves were fitted to the normalized data and the concentration-response curves were then classified based on curve quality (r2), response magnitude and degree of measured activity. The time zero reading was used to flag fluorescence artifacts.
Potency means the concentration at half of the fitted maximal effect.

Chain of Ubiquitin carboxyl-terminal hydrolase 2 (Homo sapiens) (O75604 whole entry, looked up): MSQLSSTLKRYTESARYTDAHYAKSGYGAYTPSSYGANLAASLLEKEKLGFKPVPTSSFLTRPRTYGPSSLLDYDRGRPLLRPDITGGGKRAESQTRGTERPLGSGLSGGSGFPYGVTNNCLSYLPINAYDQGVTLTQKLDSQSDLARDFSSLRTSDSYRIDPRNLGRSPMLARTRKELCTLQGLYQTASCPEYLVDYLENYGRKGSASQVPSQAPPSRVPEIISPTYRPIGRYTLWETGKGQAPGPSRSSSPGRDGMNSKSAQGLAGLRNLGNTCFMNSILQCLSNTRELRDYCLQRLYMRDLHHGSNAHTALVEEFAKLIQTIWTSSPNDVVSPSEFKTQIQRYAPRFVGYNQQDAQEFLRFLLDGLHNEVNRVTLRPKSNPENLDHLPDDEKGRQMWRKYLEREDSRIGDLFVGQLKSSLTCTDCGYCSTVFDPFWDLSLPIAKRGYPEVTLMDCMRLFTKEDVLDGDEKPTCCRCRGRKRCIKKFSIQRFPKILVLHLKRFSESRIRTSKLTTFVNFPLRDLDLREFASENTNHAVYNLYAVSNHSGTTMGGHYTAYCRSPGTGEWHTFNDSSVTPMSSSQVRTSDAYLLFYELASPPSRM

Row | Compound | Potency
1 | Cc1cc(N=Nc2ccc(C)c(N=Nc3cc(C)c(N)cc3N)c2)c(N)cc1N | inactive
2 | O=C(c1cccc(F)c1)N1CCN(S(=O)(=O)c2ccccc2)CC1 | inactive
3 | O=C(CC1Oc2ccccc2NC1=O)NCc1ccc(Cl)cc1 (stereo not given) | inactive
4 | COc1cc2c(C(=O)N3CCN(c4cccc(Cl)c4)CC3)cn(CC(C)C)c(=O)c2cc1OC | inactive
5 | O=C(CSc1nc(O)cc(=O)n1-c1ccccc1)NC1CCCCC1 | inactive
6 | Cc1ccc(C(=O)c2coc3c2C(=O)C(=O)c2ccccc2-3)cc1 | inactive
7 | Cc1c(N=C/C=C2\N(C)c3ccccc3C2(C)C)c(=O)n(-c2ccccc2)n1C | inactive
8 | Oc1ccccc1/C=N/Nc1ncc(Br)cn1 | inactive
9 | CCCn1nnc(NC(=O)c2cccc(OCC(C)C)c2)n1 | inactive
10 | O=C(COC(=O)c1ccc(NS(=O)(=O)c2cccs2)cc1)Nc1nc2c(F)c(F)c(F)cc2s1 | 3.55 µM (active)
11 | O=C(CCN1C(=O)/C(=C\c2ccco2)SC1=S)Nc1ccc(C(=O)O)c(O)c1 | 7.94 µM (active)
12 | Cn1c(C(=O)NCCN2CCOCC2)cc2c(=O)n(C)c3ccccc3c21 | inactive
13 | Cn1nnnc1Sc1ncnc2scc(-c3ccc4c(c3)OCO4)c12 | inactive
14 | COc1ccc(/C=C2\SC(=O)N(CCC(=O)Nc3ccc(S(=O)(=O)Nc4nccs4)cc3)C2=O)cc1 | 10 µM (active)
15 | O=C(Nc1cccc(C(F)(F)F)c1)/C(=C\c1ccco1)NC(=O)c1cccs1 | inactive
16 | O=[N+]([O-])c1c(NCCO)cc(N2CCN(Cc3ccc4c(c3)OCO4)CC2)c2nonc12 | inactive
17 | O=C(COc1ccccc1)Nc1nnc(-c2ccc(Cl)s2)o1 | inactive
18 | Cc1ccc2nc(NCCCNC(=O)c3cnccn3)c(C#N)cc2c1 | inactive
19 | O=C(/C=C1\NC2(CCCC2)Cc2ccccc21)C(=O)N/N=C/c1ccc(O)c(O)c1 | 7.94 µM (active)
20 | Cc1ccc(O)c(CC(C)C)n1 | inactive

Row | Compound | Potency
21 | O=C(COc1ccccc1)NCc1nnc(SCC(=O)Nc2nccs2)n1-c1ccccc1 | inactive
22 | O=C1Nc2ccccc2SC(c2ccccc2)C1O (stereo not given) | 3.98 µM (active)
23 | Cc1nc(N(C)C)c2sc(=S)n(C)c2n1 | inactive
24 | CCN(C[C@H]1N[C@@](CC)(C(=O)OC)[C@H]2C(=O)N(Cc3ccccc3)C(=O)[C@@H]12)C(=O)Nc1ccc(C)cc1 | inactive
25 | Cc1ccc([C@@H]2CC=C(C(=O)O)[C@H](c3ccc(C(C)(C)C)cc3)N2S(=O)(=O)c2ccc(C)cc2)cc1 | 10 µM (active)
26 | CC(C)(C)C1CCc2nc(NC(=O)Cc3cn4ccsc4n3)sc2C1 (stereo not given) | inactive
27 | C#CCOCCOCCOCCNc1nc(N2CCN(C(=O)CCCCCCCCCCNC(=O)Cn3cc(C[C@@H](C)O)nn3)CC2)nc(N2CCN(C(=O)CCCCCCCCCCNC(=O)[C@@H]([C@H](C)CC)n3cc(CCCCCN)nn3)CC2)n1 | inactive
28 | CC(C(=O)Nc1ccc(C(=O)O)c(O)c1)N1C(=O)/C(=C\c2ccco2)SC1=S (stereo not given) | 10 µM (active)
29 | CCOC(=O)C1CCN(C(=O)COC(=O)c2c(C)c(CC)nc3ccccc23)CC1 | inactive
30 | c1ccc(-c2ccccc2OCCCN2CCOCC2)cc1 | inactive
31 | O=C(/C=C/c1ccc(O)c(O)c1)c1ccc(S(=O)(=O)N2CCCCCC2)cc1 | 3.98 µM (active)
32 | Cc1ccc(CN2C(=O)N/C(=C\c3cccn3-c3cccc(C(=O)O)c3)C2=O)cc1 | inactive
33 | C#CCOCCOCCOCCNc1nc(N2CCN(C(=O)CCCCCCCCCCNC(=O)Cn3cc(CCCCCN)nn3)CC2)nc(N2CCN(C(=O)CCCCCCCCCCNC(=O)Cn3cc(CCCCCN)nn3)CC2)n1 | inactive
34 | CCOC(=O)CN1C(=O)S/C(=C/c2ccc(O)c([N+](=O)[O-])c2)C1=O | inactive
35 | NC(=O)C[C@@H]1N[C@]2(C(=O)Nc3ccccc32)[C@@H]2C(=O)N(c3cc(C(F)(F)F)ccc3Cl)C(=O)[C@H]12 | inactive
36 | CC1=C(C(=O)OC(C)C)C(C)C(C(=O)OC(C)C)=C(C)N1 | inactive
37 | O=[N+]([O-])c1cc(-c2ccc(/C=N\n3cnnc3)o2)cc([N+](=O)[O-])c1 | 11.2 µM (active)
38 | CN(C)CCCN1C(=O)C(=O)/C(=C(/O)c2ccncc2)C1c1cccnc1 (stereo not given) | inactive
39 | CC(=O)Nc1ccc(NC(=O)[C@@H](NC(=O)c2cccc(C)c2)C(C)C)cc1 | inactive
40 | Cc1nc2cc3ccccc3cc2c(=O)[nH]1 | inactive
